The target of assay [1] is 5'-AMP-activated protein kinase catalytic subunit alpha-2 (Homo sapiens) (UniProt P54646). The note with it: at 1 µM.
The target of assay [2] is T1, NUAK family SNF1-like kinase 1 (Homo sapiens) (UniProt O60285).
T1 sequence (whole entry): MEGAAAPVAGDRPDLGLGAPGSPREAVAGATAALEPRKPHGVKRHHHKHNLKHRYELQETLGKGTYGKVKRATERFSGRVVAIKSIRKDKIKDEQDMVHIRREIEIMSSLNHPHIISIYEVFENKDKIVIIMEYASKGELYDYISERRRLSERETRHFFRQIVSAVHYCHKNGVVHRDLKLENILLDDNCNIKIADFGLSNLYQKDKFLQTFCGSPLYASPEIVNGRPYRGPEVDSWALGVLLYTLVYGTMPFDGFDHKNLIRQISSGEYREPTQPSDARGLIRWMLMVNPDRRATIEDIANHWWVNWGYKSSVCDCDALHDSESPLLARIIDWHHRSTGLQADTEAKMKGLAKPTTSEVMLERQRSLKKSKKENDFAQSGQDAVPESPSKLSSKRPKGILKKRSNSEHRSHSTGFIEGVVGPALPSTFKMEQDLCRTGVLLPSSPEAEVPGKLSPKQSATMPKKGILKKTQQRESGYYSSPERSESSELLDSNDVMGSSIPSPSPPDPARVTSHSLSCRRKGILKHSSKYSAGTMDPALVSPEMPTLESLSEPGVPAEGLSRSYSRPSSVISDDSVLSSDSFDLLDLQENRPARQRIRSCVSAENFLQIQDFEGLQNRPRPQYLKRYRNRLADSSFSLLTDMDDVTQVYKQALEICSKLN
The note with it: at 0.1 µM.

Assay [3] concerns the target T1, NUAK family SNF1-like kinase 1 (Homo sapiens). The conditions noted are these: at 1 µM.
Assay [4] concerns the target T2, Serine/threonine-protein kinase BRSK1 (Homo sapiens) (UniProt Q8TDC3).
T2 sequence (whole entry): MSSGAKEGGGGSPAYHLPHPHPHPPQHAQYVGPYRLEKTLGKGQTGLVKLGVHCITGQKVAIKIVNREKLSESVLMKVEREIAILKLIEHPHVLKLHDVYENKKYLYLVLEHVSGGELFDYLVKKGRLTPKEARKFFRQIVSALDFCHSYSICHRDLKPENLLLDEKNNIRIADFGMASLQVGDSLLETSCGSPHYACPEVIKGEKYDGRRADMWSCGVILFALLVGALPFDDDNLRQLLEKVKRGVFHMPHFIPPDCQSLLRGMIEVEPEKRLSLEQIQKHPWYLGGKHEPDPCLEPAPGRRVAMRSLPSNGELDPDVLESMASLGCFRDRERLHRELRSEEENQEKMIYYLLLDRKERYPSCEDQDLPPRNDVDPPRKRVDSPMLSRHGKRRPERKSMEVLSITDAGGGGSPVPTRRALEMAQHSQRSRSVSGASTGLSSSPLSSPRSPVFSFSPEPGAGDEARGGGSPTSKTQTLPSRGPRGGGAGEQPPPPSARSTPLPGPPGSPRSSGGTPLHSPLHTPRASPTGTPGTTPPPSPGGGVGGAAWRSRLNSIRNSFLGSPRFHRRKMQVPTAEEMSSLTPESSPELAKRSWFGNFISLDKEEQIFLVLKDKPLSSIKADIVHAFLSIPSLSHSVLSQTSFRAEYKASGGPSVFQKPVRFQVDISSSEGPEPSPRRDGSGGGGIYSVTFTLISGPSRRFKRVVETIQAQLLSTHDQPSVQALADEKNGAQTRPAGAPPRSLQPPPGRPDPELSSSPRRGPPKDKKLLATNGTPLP
The note with it: at 0.1 µM.

Assay [5] has as its target T2, Serine/threonine-protein kinase BRSK1 (Homo sapiens). The conditions noted are these: at 1 µM.
Assay [6] deals with T3, Serine/threonine-protein kinase BRSK2 (Homo sapiens) (UniProt Q8IWQ3).
T3 sequence (whole entry): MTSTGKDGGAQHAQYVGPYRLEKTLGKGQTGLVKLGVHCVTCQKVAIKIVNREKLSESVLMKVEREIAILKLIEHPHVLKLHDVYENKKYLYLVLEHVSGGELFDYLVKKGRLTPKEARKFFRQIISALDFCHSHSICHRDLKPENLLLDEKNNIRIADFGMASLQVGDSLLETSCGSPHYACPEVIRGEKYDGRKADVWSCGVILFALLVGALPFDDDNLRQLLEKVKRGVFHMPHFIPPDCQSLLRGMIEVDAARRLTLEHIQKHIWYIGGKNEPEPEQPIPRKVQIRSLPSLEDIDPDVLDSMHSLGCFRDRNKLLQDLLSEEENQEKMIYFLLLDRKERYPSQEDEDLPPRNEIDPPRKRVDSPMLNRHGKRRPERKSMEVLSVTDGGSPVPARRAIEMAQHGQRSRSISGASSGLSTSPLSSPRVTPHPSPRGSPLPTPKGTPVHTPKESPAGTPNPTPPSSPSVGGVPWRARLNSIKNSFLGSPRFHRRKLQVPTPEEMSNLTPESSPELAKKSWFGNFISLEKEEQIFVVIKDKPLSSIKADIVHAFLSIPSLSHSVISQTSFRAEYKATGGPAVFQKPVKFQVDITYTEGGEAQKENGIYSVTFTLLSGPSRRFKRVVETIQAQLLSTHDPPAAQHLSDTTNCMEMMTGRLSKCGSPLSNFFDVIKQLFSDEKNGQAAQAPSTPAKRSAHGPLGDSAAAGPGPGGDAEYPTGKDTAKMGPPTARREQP
The conditions noted are these: at 0.1 µM.

For assay [7], the target named is T3, Serine/threonine-protein kinase BRSK2 (Homo sapiens). The note with it: at 1 µM.
Assay [8] concerns the target Calcium/calmodulin-dependent protein kinase type 1D (Homo sapiens) (UniProt Q8IU85). The conditions noted are these: at 0.1 µM.
Assay [9] shares this target. The note with it: at 1 µM.
In assay [10] the target is Calcium/calmodulin-dependent protein kinase type II subunit alpha (Homo sapiens) (UniProt Q9UQM7). The note with it: at 0.1 µM.
Assay [11] has the same target. The conditions noted are these: at 1 µM.
For assay [12], the target named is Calcium/calmodulin-dependent protein kinase type II subunit delta (Homo sapiens) (UniProt Q13557). The conditions noted are these: at 0.1 µM.
Assay [13] has the same target. The conditions noted are these: at 1 µM.
The target of assay [14] is T4, Calcium/calmodulin-dependent protein kinase type IV (Homo sapiens) (UniProt Q16566).
T4 sequence (whole entry): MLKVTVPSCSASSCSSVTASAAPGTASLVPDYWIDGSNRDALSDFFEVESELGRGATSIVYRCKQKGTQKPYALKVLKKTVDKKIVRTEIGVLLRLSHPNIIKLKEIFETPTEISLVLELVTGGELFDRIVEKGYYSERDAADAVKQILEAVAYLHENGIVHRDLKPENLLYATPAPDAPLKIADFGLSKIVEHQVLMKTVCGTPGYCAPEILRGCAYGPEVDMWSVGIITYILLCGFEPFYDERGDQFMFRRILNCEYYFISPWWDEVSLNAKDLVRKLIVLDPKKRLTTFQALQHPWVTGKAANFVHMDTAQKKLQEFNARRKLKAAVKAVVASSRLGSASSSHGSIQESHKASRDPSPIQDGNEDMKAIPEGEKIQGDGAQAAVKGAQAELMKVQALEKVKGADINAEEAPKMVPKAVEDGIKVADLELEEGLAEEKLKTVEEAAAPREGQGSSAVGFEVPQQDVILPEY
The note with it: at 0.1 µM.

For assay [15], the target named is T4, Calcium/calmodulin-dependent protein kinase type IV (Homo sapiens). The conditions noted are these: at 1 µM.
The target in assay [16] is T5, Serine/threonine-protein kinase Chk1 (Homo sapiens) (UniProt O14757).
T5 sequence (whole entry): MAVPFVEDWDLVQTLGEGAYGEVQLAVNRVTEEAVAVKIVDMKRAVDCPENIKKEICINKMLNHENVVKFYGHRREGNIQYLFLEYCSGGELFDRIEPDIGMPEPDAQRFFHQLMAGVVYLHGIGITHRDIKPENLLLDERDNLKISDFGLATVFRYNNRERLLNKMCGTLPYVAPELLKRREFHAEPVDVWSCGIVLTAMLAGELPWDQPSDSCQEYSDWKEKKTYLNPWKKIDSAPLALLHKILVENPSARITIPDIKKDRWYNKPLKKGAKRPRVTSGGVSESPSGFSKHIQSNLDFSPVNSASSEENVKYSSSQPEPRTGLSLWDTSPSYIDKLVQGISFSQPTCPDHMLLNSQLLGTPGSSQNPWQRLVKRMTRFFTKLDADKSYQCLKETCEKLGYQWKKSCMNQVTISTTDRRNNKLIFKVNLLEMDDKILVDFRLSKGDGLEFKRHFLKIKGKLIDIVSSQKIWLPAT
The conditions noted are these: at 0.1 µM.

Assay [17] has as its target T5, Serine/threonine-protein kinase Chk1 (Homo sapiens). The note with it: at 1 µM.
The target of assay [18] is Serine/threonine-protein kinase Chk2 (Homo sapiens) (UniProt O96017). The conditions noted are these: at 0.1 µM.
The target is the same in assay [19]. The conditions noted are these: at 1 µM.
Assay [20] addresses Death-associated protein kinase 1 (Homo sapiens) (UniProt P53355). The note with it: at 0.1 µM.

5'-AMP-activated protein kinase catalytic subunit alpha-2 (Homo sapiens), sequence (P54646 whole entry, looked up): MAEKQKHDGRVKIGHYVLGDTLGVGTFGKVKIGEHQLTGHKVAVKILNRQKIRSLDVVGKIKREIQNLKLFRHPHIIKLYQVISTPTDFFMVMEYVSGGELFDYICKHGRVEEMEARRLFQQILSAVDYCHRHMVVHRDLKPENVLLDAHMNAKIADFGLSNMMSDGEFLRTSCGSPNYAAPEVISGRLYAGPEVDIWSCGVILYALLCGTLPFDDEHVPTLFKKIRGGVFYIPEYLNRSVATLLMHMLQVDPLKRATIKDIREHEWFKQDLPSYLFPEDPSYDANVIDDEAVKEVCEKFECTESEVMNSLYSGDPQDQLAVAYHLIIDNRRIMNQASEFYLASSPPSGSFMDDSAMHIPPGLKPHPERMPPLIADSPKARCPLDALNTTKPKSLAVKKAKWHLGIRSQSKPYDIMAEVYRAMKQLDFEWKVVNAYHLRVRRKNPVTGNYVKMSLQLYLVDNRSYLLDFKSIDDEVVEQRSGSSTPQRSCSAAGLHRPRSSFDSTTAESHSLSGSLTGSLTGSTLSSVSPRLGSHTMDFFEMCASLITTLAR
Calcium/calmodulin-dependent protein kinase type II subunit delta (Homo sapiens), sequence (Q13557 whole entry): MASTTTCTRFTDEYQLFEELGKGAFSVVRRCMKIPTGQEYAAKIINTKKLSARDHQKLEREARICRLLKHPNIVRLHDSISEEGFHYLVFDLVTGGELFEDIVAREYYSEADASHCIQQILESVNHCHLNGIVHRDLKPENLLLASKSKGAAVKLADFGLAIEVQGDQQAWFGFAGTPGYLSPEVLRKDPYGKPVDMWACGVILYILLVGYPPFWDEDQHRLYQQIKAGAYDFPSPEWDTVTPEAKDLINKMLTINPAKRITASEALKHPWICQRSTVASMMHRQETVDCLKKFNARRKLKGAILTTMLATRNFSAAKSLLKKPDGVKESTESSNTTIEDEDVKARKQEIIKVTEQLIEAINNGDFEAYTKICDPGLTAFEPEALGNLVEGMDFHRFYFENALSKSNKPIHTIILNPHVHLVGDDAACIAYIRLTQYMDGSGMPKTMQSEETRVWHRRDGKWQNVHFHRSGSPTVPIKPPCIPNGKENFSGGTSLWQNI
Serine/threonine-protein kinase Chk2 (Homo sapiens), sequence (O96017 whole entry): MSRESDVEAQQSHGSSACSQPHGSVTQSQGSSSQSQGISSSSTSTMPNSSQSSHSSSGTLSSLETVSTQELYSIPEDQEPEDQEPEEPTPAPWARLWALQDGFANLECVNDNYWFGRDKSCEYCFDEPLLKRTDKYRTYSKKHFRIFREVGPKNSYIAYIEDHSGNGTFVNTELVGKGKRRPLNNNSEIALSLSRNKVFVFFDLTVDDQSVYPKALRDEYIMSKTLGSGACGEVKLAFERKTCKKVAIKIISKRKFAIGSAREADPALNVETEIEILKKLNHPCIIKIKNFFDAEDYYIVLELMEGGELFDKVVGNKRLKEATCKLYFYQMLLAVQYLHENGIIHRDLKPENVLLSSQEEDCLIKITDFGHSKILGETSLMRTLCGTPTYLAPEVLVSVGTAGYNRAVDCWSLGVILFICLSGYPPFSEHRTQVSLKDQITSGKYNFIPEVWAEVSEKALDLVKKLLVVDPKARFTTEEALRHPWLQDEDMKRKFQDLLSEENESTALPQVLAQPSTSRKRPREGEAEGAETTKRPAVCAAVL
Calcium/calmodulin-dependent protein kinase type 1D (Homo sapiens), sequence (Q8IU85 whole entry, looked up): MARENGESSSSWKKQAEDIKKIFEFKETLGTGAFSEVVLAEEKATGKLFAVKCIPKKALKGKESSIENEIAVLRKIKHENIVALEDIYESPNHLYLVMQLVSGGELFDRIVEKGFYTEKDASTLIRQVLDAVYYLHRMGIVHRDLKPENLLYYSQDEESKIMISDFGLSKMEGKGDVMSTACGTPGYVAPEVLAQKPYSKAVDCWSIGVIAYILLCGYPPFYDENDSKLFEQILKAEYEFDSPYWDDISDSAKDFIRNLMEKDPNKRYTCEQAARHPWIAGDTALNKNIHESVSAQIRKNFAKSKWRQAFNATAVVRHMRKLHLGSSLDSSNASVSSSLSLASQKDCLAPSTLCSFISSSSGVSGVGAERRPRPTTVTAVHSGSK
Calcium/calmodulin-dependent protein kinase type II subunit alpha (Homo sapiens), sequence (Q9UQM7 whole entry): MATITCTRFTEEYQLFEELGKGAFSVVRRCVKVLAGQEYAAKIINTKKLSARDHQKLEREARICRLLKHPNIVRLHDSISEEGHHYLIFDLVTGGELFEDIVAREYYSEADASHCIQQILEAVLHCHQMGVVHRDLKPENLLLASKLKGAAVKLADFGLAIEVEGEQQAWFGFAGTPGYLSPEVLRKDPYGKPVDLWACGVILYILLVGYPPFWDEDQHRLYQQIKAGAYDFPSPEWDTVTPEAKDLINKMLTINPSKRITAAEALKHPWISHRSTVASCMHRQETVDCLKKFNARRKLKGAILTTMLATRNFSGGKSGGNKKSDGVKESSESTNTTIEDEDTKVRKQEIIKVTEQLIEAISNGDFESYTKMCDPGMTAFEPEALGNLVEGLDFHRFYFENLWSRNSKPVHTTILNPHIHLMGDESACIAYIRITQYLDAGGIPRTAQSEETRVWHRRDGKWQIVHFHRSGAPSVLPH
Death-associated protein kinase 1 (Homo sapiens), sequence (P53355 whole entry, looked up): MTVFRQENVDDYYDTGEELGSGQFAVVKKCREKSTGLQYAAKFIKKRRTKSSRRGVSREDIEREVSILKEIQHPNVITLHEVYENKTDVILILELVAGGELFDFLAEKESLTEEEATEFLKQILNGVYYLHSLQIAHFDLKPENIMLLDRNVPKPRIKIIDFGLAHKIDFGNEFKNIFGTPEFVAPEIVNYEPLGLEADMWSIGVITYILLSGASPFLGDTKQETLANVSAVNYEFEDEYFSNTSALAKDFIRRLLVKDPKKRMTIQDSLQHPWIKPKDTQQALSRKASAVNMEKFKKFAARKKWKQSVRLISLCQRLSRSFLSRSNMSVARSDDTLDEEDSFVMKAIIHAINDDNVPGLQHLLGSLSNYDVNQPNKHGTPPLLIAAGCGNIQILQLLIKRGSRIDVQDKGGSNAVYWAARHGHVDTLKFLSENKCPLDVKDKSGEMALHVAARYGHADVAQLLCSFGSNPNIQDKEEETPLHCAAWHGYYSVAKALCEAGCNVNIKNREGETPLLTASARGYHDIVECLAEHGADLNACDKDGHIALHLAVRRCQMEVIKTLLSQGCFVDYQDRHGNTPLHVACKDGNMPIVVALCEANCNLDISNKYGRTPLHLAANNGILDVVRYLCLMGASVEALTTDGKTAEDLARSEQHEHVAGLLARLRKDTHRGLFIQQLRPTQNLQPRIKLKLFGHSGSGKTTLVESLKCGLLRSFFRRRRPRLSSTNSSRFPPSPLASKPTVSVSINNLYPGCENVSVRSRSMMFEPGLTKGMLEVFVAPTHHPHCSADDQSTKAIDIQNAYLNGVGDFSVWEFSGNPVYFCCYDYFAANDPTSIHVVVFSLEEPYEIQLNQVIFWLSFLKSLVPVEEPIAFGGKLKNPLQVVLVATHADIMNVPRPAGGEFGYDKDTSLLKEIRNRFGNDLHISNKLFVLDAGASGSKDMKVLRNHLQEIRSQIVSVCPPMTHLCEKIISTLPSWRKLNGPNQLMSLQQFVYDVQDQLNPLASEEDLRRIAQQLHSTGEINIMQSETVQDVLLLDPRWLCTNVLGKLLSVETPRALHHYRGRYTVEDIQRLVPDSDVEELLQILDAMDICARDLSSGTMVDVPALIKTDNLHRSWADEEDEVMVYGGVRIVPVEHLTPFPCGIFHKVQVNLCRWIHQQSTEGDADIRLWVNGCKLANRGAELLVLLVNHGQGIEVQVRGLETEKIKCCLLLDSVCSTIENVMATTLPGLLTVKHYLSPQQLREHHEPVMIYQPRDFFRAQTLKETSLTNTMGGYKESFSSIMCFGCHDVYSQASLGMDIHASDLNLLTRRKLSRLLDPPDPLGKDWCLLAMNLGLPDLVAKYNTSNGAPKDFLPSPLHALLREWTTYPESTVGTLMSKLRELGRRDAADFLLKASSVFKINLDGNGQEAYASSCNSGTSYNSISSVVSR

On to `COC(=O)Nc1nc2cc(Oc3ccc(NC(=O)Nc4cccc(C(=O)O)c4)cc3)ccc2[nH]1`, for which the inhibition in assay [1] was 2.8%; in [2] it was 6.73%; in assay [3], 8%; in [4], -1.07%; in assay [5], 2.91%; in assay [6] it was 2.19%. Further, the inhibition is 9.32% in assay [7]; 0.59% in assay [8]; -1.87% in [9]; 1.77% in [10]; 3.09% in assay [11]; 1.92% in assay [12]. Besides, the inhibition is 1.91% in assay [13]; -1.16% in assay [14]; -2.08% in assay [15]; -3.62% in assay [16]; -0.43% in assay [17]; 0.25% in [18]. Moreover, the inhibition was 6.26% in [19] and 1.22% in assay [20].
For the compound `CC1=C(C(=O)Nc2ccc3[nH]ncc3c2)C(c2ccc3ccccc3c2)CC(=O)N1` (stereo not given), the inhibition is 11.5% in assay [1]; 7.78% in [2]; 43.5% in assay [3]; 1.91% in assay [4]; 20.8% in assay [5]; 3.96% in assay [6]. Besides, the inhibition was 31.3% in assay [7]; -0.51% in assay [8]; 0.49% in [9]; -0.08% in assay [10]; 0.99% in assay [11]; 0.33% in assay [12]. For the same compound, the inhibition in [13] is 3.19%; in assay [14], 1.12%; in assay [15], 0.1%; in assay [16], 0.95%; in assay [17], 3.91%; in [18], 1.29%. Besides, the figures for the inhibition in assay [19] and in assay [20] were 4.21% and 0.55%, respectively.
For the compound `CCn1c(-c2nonc2N)nc2ccncc21`, the inhibition in [1] was 4.28%; in [2], 1.84%; in assay [3], 4.31%; in assay [4] it was 1.52%; in assay [5] it was 2.23%; in [6], 1.34%. Besides, the inhibition in assay [7] worked out at 0.91%; in [8] it was 1.15%; in assay [9], 1.59%; in assay [10] it was 3.93%; in assay [11], 6.48%; in assay [12], 2.32%. Moreover, the inhibition was 4.41% in [13]; 0.03% in assay [14]; 1.1% in [15]; 1.89% in [16]; 0.17% in [17]; 1.09% in assay [18]. Also, the inhibition in [19] is 1.49%; in assay [20] it was 1.08%.
Regarding `COc1cc2ncn(-c3cc(OCc4ccccc4Cl)c(C(N)=O)s3)c2cc1OC`, the inhibition in assay [1] was found to be 3.59%; in assay [2], 14.3%; in assay [3], 58.6%; in [4], 7.81%; in assay [5], 40.6%; in assay [6], 12.4%. Moreover, the inhibition in assay [7] is 48.6%; in assay [8], 0.78%; in assay [9], 3.64%; in assay [10] it was -2.74%; in assay [11], -0.06%; in assay [12], 0.36%. Further, the inhibition in assay [13] was 2.88%; in assay [14] it was 0.78%; in assay [15], 0.41%; in assay [16], -4.54%; in assay [17], -4.25%; in assay [18] it was -4.95%. Moreover, the inhibition in assay [19] is -0.53%; in assay [20], -8.75%.

These data come from ChEMBL document CHEMBL1961873, “Compounds: GSK PKIS; Assays: Nanosyn kinase panel” (2012).
